Bioassay records from PubChem.
Rows were chosen to be rich in hits. Some 3.3% of all compounds tested hit in one or more screens of this group.
697 NFkB inh: inhibitors of the PMA/ionomycin-induced NF-kB reporter in 697 B cells; 697 B-cell NF-kB luciferase reporter, 16 h; inhibition, % at 4 µM; actives 0.33% (n = 330,000); in the data active = inhibition above about 35%
Jurkat NFkB inh: inhibitors of the PMA/ionomycin-induced NF-kB reporter in Jurkat cells. PMA/ionomycin-induced NF-kB luciferase reporter, luminescence. inhibition, % at 4 µM. actives 0.53% (n = 330,000). AID 435003; in the data active = inhibition above about 50%
SMARCA2 act: increases SMARCA2 function in MMTV reporter cells; MG213 cells, MMTV-luciferase reporter, dexamethasone, overnight; activation, % at 9.1 µM; actives 1% (n = 370,000); AID 652017; in the data active = activation above about 7.8%;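 note: 0% = vehicle wells and 100% = reference activator wells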
esBAF inh: blocks esBAF chromatin remodeling in mouse ES cells; Bmi1-luciferase knock-in reporter, 24 h; 100% = twice the neutral-well signal; reporter increase, % at 12.5 µM; actives 2% (n = 350,000); AID 602393; in the data active = activation above about 40%; inconclusive = no clear call, values can overlap the other calls;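 note: 0% = median of the plate's neutral control wells and 100% = double that signal; a rise in the Bmi1 reporter signal indicates esBAF inhibition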
Gli-Sufu block: Gli-Sufu pathway antagonism; Sufu-KO-LIGHT fibroblasts, Gli luciferase reporter luminescence; inhibition, % at 5 µM; actives 0.74% (n = 340,000); AID 588413;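 active = inhibition above about 55%, limit read from the data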;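 note: 0% = DMSO-treated cells and 100% = wells with medium but no cells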
Active calls of the source: *.

Screening COc1ccc(-c2cc(C(=O)Nc3cc(Cl)ccc3O)no2)cc1 returned 697 NFkB inh -186, Jurkat NFkB inh -72, SMARCA2 act 2, esBAF inh inconclusive and Gli-Sufu block -36.
Screening Clc1ccc(OCCCN2CCCCC2)c(Br)c1 returned 697 NFkB inh 11, Jurkat NFkB inh -38, SMARCA2 act 0, esBAF inh 23* and Gli-Sufu block 36.
For CN1CCN(C(=O)C[C@H]2CC[C@@H](NC(=O)Nc3ccccc3F)[C@@H](CO)O2)CC1 the results were esBAF inh -5.
O=C(COC(=O)c1n[nH]c(=O)c2ccccc12)Nc1ccccc1F was read as 697 NFkB inh 1, Jurkat NFkB inh -4, SMARCA2 act -3, esBAF inh 2 and Gli-Sufu block 9.
Screening Cc1ccc(/C(N)=N/OC(=O)CCc2ccccc2)cc1 returned 697 NFkB inh -73, Jurkat NFkB inh -63, SMARCA2 act 5, esBAF inh 60* and Gli-Sufu block -43.
For COCC1CCN(C(=O)c2cc(COc3ccc(F)cc3F)on2)C1 (stereo not drawn) the results were 697 NFkB inh -17, Jurkat NFkB inh -10, SMARCA2 act 0, esBAF inh 6 and Gli-Sufu block 4.
For Cc1nn(-c2ccccc2)c2sc(C(=O)N3CCCCC3)cc12 the results were 697 NFkB inh -41, Jurkat NFkB inh -20, esBAF inh 45* and Gli-Sufu block -23.
For Cc1ccc(-c2c(C)nn3c(N4CCOCC4)cc(C)nc23)cc1 the results were 697 NFkB inh -19, Jurkat NFkB inh -8, SMARCA2 act 3, esBAF inh -2 and Gli-Sufu block 56*.
O=C(NC1=NCCS1)c1ccc(Cl)cc1 was read as 697 NFkB inh -127, Jurkat NFkB inh -87, SMARCA2 act 1, esBAF inh 44* and Gli-Sufu block -77.
O=C(N/N=C/C(Cl)=C/c1ccccc1)c1ccco1 was read as 697 NFkB inh -69, Jurkat NFkB inh -38, SMARCA2 act 4, esBAF inh 70* and Gli-Sufu block -66.
Cc1ccccc1-c1cnc2c(c1)C(=O)N([C@H](C)CO)C[C@H](C)[C@@H](CN(C)C(=O)c1ccc(F)cc1)O2 was read as esBAF inh 4.
Screening CC(C)C(=O)Nc1ccc2c(c1)C(=O)N(C)[C@H]1CC[C@H](CC(=O)NC3CCCC3)O[C@H]1CO2 returned esBAF inh 5.
Screening O=C(c1ccc2c3n(nc2c1)-c1ccc(Cl)cc1CO3)N1CCOCC1 returned 697 NFkB inh -17, Jurkat NFkB inh 1, SMARCA2 act 4, esBAF inh 73* and Gli-Sufu block -90.
`Cn1c(-c2ccccc2)cc2ccccc21` gave 697 NFkB inh -8, Jurkat NFkB inh -34, SMARCA2 act -4, esBAF inh 16 and Gli-Sufu block -3.
Screening COc1ccc(-c2cc(CCCC(=O)NCCc3ccc(OC)cc3OC)no2)cc1 returned 697 NFkB inh 16, Jurkat NFkB inh 5, SMARCA2 act -4, esBAF inh -4 and Gli-Sufu block -4.
`O=[N+]([O-])c1ccc(CSc2nc3ccccc3[nH]2)cc1` gave 697 NFkB inh -87, Jurkat NFkB inh -81, SMARCA2 act 4, esBAF inh 72* and Gli-Sufu block -4.
OC[C@H]1O[C@@H](c2nc3ccc(-c4nc(-c5ccc(Br)cc5)no4)cc3[nH]2)C[C@@H]1O was read as SMARCA2 act 3 and esBAF inh 55*.
`CCC(C)NC(=O)Cc1c(C)c2cc3c(cc2oc1=O)OC(C)(C)CC3` (stereo not drawn) gave 697 NFkB inh -102, Jurkat NFkB inh -87, SMARCA2 act 0, esBAF inh 67* and Gli-Sufu block -19.
Screening CCCN(C)C[C@@H]1Oc2cc(-c3ccccc3C)ccc2S(=O)(=O)N([C@@H](C)CO)C[C@@H]1C returned esBAF inh -7.
For N=c1n(Cc2ccccc2)c2ccccc2n1Cc1ccccc1 the results were 697 NFkB inh -47, Jurkat NFkB inh -13, SMARCA2 act 1 and Gli-Sufu block 46.
`C(=N\Nc1nc2ccccc2[nH]1)/c1ccc2c(c1)OCO2` gave SMARCA2 act 0 and Gli-Sufu block -32.
Cc1cccc(NC(=O)Cc2noc3ccccc23)c1 was read as 697 NFkB inh -35, Jurkat NFkB inh -49, SMARCA2 act 4, esBAF inh 60* and Gli-Sufu block -59.
`CCCCOc1ccc(C)cc1CN(CCO)CCO` gave 697 NFkB inh 7, Jurkat NFkB inh -8, SMARCA2 act -2, esBAF inh 4 and Gli-Sufu block 4.
